Measurements: the supplement of paper PMC10720658
± gives the standard deviation of the averaged measurements.

test system: AEK1 (Tb927.3.2440); experiment: percent reduction in TR-FRET probe signal relative to DMSO control; higher = stronger displacement of ATP-site probe (binding); settings: 1 µM; incubation time 1 h

| SMILES | percent reduction in TR-FRET probe signal [%] |
| --- | --- |
| CN1CCC(Nc2nc(Nc3ccc(Oc4ccccc4)cc3)c3c(=O)[nH]cc(Br)c3n2)CC1 | 35.3 ± 9.5 |
| CNc1nc(Nc2cn(C(C)(C)C#N)nc2C)ncc1C(F)(F)F | -10.7 ± 11 |
| CCc1cncnc1N1CCN(Cc2nc3cc(C(F)(F)F)ccc3[nH]2)CC1 | -7.37 ± 13 |
| O=C(Nc1nc2cccc(-c3ccc(CN4CCS(=O)(=O)CC4)cc3)n2n1)C1CC1 [Filgotinib (GLPG0634)] | 9.11 ± 14 |
| COc1ccc(-c2ccc3c(N4CCOCC4)nc(N4C[C@@H](C)O[C@@H](C)C4)nc3n2)cc1CO | -3.76 ± 6.3 |
| CN1CCN(c2ccc(C(=O)Nc3n[nH]c4ccc(Cc5cc(F)cc(F)c5)cc34)c(NC3CCOCC3)c2)CC1 [Entrectinib (RXDX-101)] | -3.42 ± 2.4 |
| CN1CCN(c2nc(C3=C(c4c[nH]c5ccccc45)C(=O)NC3=O)c3ccccc3n2)CC1 [Sotrastaurin] | -7.1 ± 1.4 |
| Cl.NC(=O)c1cnc(N[C@@H]2CCCC[C@@H]2N)nc1Nc1cccc(-n2nccn2)c1 | -0.93 ± 1.4 |
| CC1(C)CNc2cc(NC(=O)c3cccnc3NCc3ccncc3)ccc21.O=P(O)(O)O.O=P(O)(O)O [Motesanib Diphosphate (AMG-706)] | 2.79 ± 7.6 |
| N#CC[C@@H](C1CCCC1)n1cc(-c2ncnc3[nH]ccc23)cn1 | 19.4 ± 9.1 |
| Cn1cnc2c(F)c(Nc3ccc(Br)cc3Cl)c(C(=O)NOCCO)cc21 [Selumetinib (AZD6244)] | 11.4 ± 34 |
| Cn1c(=O)c(F)c(Nc2ccc(I)cc2F)c2c(=O)n(C[C@@H](O)CO)cnc21 | 10.1 ± 14 |
| Cn1c(Nc2ccc(C(F)(F)F)cc2)nc2cc(Oc3ccnc(-c4ncc(C(F)(F)F)[nH]4)c3)ccc21 | 34 ± 20 |
| Nc1ccc(C(=O)Nc2cccc(-c3nc(N4CCOCC4)c4oc5ncccc5c4n3)c2)cn1 | -7.4 ± 3 |
| Cc1c(NC(=O)c2ccc(C(C)(C)C)cc2)cccc1-c1cn(C)c(=O)c(Nc2ccc(C(=O)N3CCOCC3)cc2)n1 | -8 ± 7.8 |
| Cc1c[nH]c(-c2cnc(NCCNc3ccc(C#N)cn3)nc2-c2ccc(Cl)cc2Cl)n1.Cl | -2.62 ± 8.5 |
| O=C1NC(=O)C(c2cnc3ccccn23)=C1c1cn2c3c(cc(F)cc13)CN(C(=O)N1CCCCC1)CC2 | -14.7 ± 8.7 |
| COc1ccc(CNC(=O)Nc2ncc([N+](=O)[O-])s2)cc1 | -3.27 ± 4.3 |
| Cc1cc(C(C)Nc2ccccc2)c2nc(N3CCOCC3)cc(=O)n2c1 (stereo not given) | -4.42 ± 15 |
| O=C1Nc2ccc(I)cc2/C1=C/c1cc(Br)c(O)c(Br)c1 | 8.22 ± 8.7 |
| C=CC(=O)Nc1cc(Nc2nccc(-c3cn(C)c4ccccc34)n2)c(OC)cc1N(C)CCN(C)C | -8.86 ± 8.3 |
| O=C1NC(=O)/C(=C\c2ccc(-c3ccc(F)cc3)o2)S1 | -0.187 ± 4.6 |
| CCc1cccc(CC)c1NC(=O)N1Cc2[nH]nc(NC(=O)c3ccc(N4CCN(C)CC4)cc3)c2C1 | 29.3 ± 8.1 |
| CCS(=O)(=O)Nc1ccc2c(c1)/C(=C(/Nc1ccc(CN3CCCCC3)cc1)c1ccccc1)C(=O)N2 [Hesperadin] | 97.4 ± 5.1 |
| Cc1c[nH]c(-c2cnc(NCCNc3ccc(C#N)cn3)nc2-c2ccc(Cl)cc2Cl)n1 | 2.8 ± 12 |
